Experimental data reported in PubChem BioAssay.
The source made the active and inactive calls.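 How the source made its calls, unless noted: active means inhibition of the reporter signal at or above 50%; inactive means inhibition below 50%.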

Columns and labels:
[1] = inhibitors of TNFa-induced NFkB p65 translocation, primary screen, imaging, HUVEC, MLSMR starter and 10KST1 sets (AID 438;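 active means inhibition above 20% together with a positive visual image hit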;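 further: compound added about 3h40 before a 20 min TNFalpha stimulation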;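 on inhibition: signal is the nuclear over cytoplasmic p65 intensity ratio per well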); conditions: HUVEC TNFa-induced p65 nuclear translocation; cell count: measured here: nuclei count (cytotoxicity indicator), at 2.08 µM; inhibition: at 2 µM, stronger effect = higher value, 0% TNFa-plus-vehicle, 100% no-TNFa wells
[2] = reduction of polyQ htt aggregates in cells – imaging, exon1htt(103Q)mCFP cells, high-content imaging, primary screen (AID 483;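 active means visual image review flags a hit and inhibition of aggregation exceeds 20%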;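 further: compound exposure lasted 3 days before fixation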;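 on nuclei count: percent of the per-plate median nuclei count of sample wells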); conditions: exon1htt(103Q)mCFP cell line, aggregate imaging, at 2 µM; inhibition of aggregation: stronger effect = higher value; nuclei count: measured here: cell count, toxicity
[3] = endothelial E-selectin expression blockers – imaging, HUVEC, immunofluorescence, MLSMR starter and 10KST1 sets, primary screen (AID 487;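 active means visually confirmed hit in the image check and inhibition above 20%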;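 on inhibition: signal is fraction of cell area covered by stained E-selectin grains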;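 on nuclei count: 100% = median nuclei count of all wells on the same plate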); conditions: HUVEC TNFalpha-induced E-selectin immunofluorescence imaging, at 2 µM; inhibition: stronger effect = higher value; nuclei count: measured here: cell number, toxicity
[4] = biological target: Voltage-gated potassium channel subunit beta-2 (Rattus norvegicus) (UniProt P62483); experiment: inhibitors of rat Kvbeta2 reductase activity – biochemical, NADPH fluorescence, primary screen (AID 622;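 active means fluorescence slope higher than the sample average by over 3 SD, cut at about -0.22 in these data, passing the limit was not always enough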;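 further: slope of raw intensity against log time taken from 70 to 1610 s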); conditions: recombinant KvBeta, 4-cyanobenzaldehyde reduction, at 10 µM, stronger effect = higher value
Chain of Voltage-gated potassium channel subunit beta-2 (Rattus norvegicus) (P62483 whole entry, looked up): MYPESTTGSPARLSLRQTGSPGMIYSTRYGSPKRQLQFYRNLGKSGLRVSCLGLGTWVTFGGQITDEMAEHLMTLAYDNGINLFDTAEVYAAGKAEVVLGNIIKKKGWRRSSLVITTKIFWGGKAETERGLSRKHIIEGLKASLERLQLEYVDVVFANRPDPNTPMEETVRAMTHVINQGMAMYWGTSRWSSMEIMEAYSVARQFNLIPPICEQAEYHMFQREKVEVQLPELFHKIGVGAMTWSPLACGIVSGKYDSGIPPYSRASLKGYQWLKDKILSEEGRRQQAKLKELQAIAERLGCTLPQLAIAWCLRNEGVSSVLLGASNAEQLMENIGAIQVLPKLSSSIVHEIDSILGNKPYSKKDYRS

[5] = biological target: Voltage-gated potassium channel subunit beta-2 (Rattus norvegicus) (UniProt P62483); experiment: enhancers of rat Kvbeta2 NADPH turnover – biochemical, NADPH fluorescence, primary screen (AID 623;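 active means NADPH fluorescence slope more negative than the mean of all samples by about 3 SD, 99.7% confidence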;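 further: fluorescence intensity change per second fitted from 20 to 320 s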); conditions: Recombinant KvBeta, NADPH fluorescence decrease slope, 10 min; at 10 µM; stronger effect = lower value
[6] = biological target: Alpha-2C adrenergic receptor (Homo sapiens) (UniProt P18825); experiment: compounds altering alpha2C-coupled GIRK flux – cell-based, HEK293 alpha2C/GIRK1/2, thallium flux, primary screen (AID 624;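 active means fluorescence slope after compound addition differing from the mean of all screened samples at 99.7% confidence, in either direction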;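 further: slope of fluorescence ratio to pre-addition baseline per second over 15 to 24 s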); conditions: thallium flux BTC fluorescence, at 10 µM, actives lie on both sides
Chain of Alpha-2C adrenergic receptor (Homo sapiens) (P18825 whole entry, looked up): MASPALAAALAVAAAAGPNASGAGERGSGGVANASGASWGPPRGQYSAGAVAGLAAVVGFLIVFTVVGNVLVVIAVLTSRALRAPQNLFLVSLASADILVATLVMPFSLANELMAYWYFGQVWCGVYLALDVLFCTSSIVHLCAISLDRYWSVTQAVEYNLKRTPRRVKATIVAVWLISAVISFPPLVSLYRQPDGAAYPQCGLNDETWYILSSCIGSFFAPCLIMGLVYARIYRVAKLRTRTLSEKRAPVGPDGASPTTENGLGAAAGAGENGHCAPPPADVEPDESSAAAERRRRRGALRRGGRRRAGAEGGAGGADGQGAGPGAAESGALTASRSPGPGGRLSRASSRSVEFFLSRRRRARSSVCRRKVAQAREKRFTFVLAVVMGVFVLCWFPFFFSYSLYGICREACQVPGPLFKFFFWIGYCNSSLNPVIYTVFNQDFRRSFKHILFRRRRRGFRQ

[7] = blockers of RIG-like receptor reporter activation – cell-based, Sendai virus stimulus, luciferase, 10K MLSCN set, TLR/RLR signaling modifier project, primary screen (AID 602276;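 active means inhibition at or above 50% at 10 µM; inactive means inhibition below 50%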;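 further: firefly luciferase from ISG56 promoter only with Renilla not read in this screen; 0% = Sendai virus plus DMSO and 100% = medium plus DMSO without virus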); conditions: HEK293 RL24 IRF3 luciferase reporter, at 10 µM, stronger effect = higher value
[8] = TLR3 IRF3 reporter activation blockers – cell-based, poly I:C stimulus, luciferase, 10K MLSCN set, primary screen (AID 602277); conditions: HEK293-TLR3 RL24 IRF3 luciferase reporter, at 10 µM, stronger effect = higher value

| Structure (SMILES) | cell count [1] | inhibition [1] | inhibition of aggregation [2] | nuclei count [2] [%] | inhibition [3] | nuclei count [3] [%] | fluorescence slope [4] | NADPH fluorescence slope [5] | slope [6] | inhibition [7] | inhibition [8] |
| --- | --- | --- | --- | --- | --- | --- | --- | --- | --- | --- | --- |
| c1ccc(C(Cc2nc(-c3ccccn3)no2)c2ccccc2)cc1 | 337 | -8% (inactive) | 4% (inactive) | 110 | -83.3% (inactive) | 100 | -0.449 (inactive) | -6.2e-05 (inactive) | 0.00562 (inactive) | 20.3% (inactive) | 14.4% (inactive) |
| Cc1nc(CNS(=O)(=O)c2cccc(F)c2)cs1 | 307 | 5% (inactive) | 14.1% (inactive) | 87.9 | -10.3% (inactive) | 92.4 | -0.506 (inactive) | -3.7e-05 (inactive) | 0.00673 (inactive) | 7.13% (inactive) | 20.4% (inactive) |
| O=C(Nc1ncnc2sc3c(c12)CCC3)c1ccco1 | 289 | -1.6% (inactive) | 0.8% (inactive) | 75.8 | -12.5% (inactive) | 118 | -0.327 (inactive) | -4.2e-05 (inactive) | 0.00564 (inactive) | -7.87% (inactive) | -0.691% (inactive) |
| CCCn1c(SCC(=O)N2CCN(c3ccccc3)CC2)nc2ccccc2c1=O | 331 | -8.5% (inactive) | -6.7% (inactive) | 101 | 23.2% (inactive) | 124 | -0.595 (inactive) | 3.4e-07 (inactive) | 0.00536 (inactive) | -9.23% (inactive) | -10.6% (inactive) |
| COc1ccc(-c2nnc(-c3ccc(N)cc3)o2)cc1 | 332 | 5.5% (inactive) | 9.6% (inactive) | 111 | -145% (inactive) | 124 | -0.0553 (active) | -2.2e-05 (inactive) | 0.00409 (inactive) | -34.1% (inactive) | -82.2% (inactive) |
| COc1ccc(/C=N/n2cc(-c3ccc(OC)cc3)nc2N)cc1 | 351 | 10.9% (inactive) | 2.2% (inactive) | 107 | 6.3% (inactive) | 117 | -0.246 (inactive) | 1.1e-05 (inactive) | 0.00586 (inactive) | 8.24% (inactive) | 2.92% (inactive) |
| O=C(Cc1ccccc1)N1CCCC(c2nc(-c3cccs3)no2)C1 (centres undefined) | 731 | -6.1% (inactive) | -15.1% (inactive) | 89.6 | -22.8% (inactive) | 121 | -0.475 (inactive) | 1.1e-05 (inactive) | 0.00636 (inactive) | -9.21% (inactive) | 2.57% (inactive) |
| COC(=O)Cn1c(CN2CCN(c3ccccc3F)CC2)nc2c1c(=O)n(C)c(=O)n2C | 633 | -1.4% (inactive) | -18.2% (inactive) | 90.2 | 7.8% (inactive) | 87.6 | -0.555 (inactive) | -3.8e-05 (inactive) | 0.0082 (inactive) | 7.96% (inactive) | 19.6% (inactive) |
| CCn1c(=N)n(CC(O)c2ccco2)c2ccccc21 (centres undefined) | 321 | -8.1% (inactive) | -20.7% (inactive) | 87.8 | -33% (inactive) | 110 | -0.358 (inactive) | -5.8e-05 (inactive) | 0.00623 (inactive) | 10.3% (inactive) | 24.1% (inactive) |
